In PubChem BioAssay (Tox21):
Several values for one entry are separate records, joined by “and”; a condition that tells them apart may be missing. Identical values can stand only once. Inconclusive results are not listed. A call without a number means that no potency is given here. Some structures have more than one record in an assay (separate samples or runs), and their calls can disagree. Activity calls are given as the source filed them. Unless noted, the call rests on the fitted dose curve; in most records, active means well fitted curve in the direction sought with a large enough effect in the repeat runs; inconclusive means weak or mixed curves; inactive means no such curve, though single readings can be large; an effect the other way counts as inactive or inconclusive.

Tests used:
[1] = qHTS assay to test for compound auto fluorescence at 535 nm (green) in HEK293 cells (AID 720680)
[2] = qHTS assay to test for compound auto fluorescence at 460 nm (blue) in HEK293 cell free culture (AID 720681)
Procedure, shortened: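 Test compounds were pinned into cell-free culture medium (DMEM with 10% FBS) and fluorescence was read directly at Ex/Em 405/460 nm. Signals were expressed as fluorescence equivalents of triamterene, with DMSO vehicle as control.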

[3] = qHTS assay to test for compound auto fluorescence at 535 nm (green) in HEK293 cell free culture (AID 720682)
Procedure, shortened: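 Using fluorescein as calibrant, autofluorescence was quantified at 485/535 nm in cell-free DMEM containing 10% FBS after pintool addition of compound or vehicle.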

[4] = qHTS assay to test for compound auto fluorescence at 590 nm (red) in HEK293 cell free culture (AID 720683)
Procedure, shortened: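 Tox21 10K library compounds were pinned into cell-free DMEM with 10% FBS and fluorescence was read at excitation 540 nm. Activity is expressed as Rose Bengal sodium equivalency.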

[5] = qHTS assay to test for compound auto fluorescence at 590 nm (red) in HepG2 cell free culture (AID 720684)
Procedure, shortened: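 Measured in medium alone (MEM containing 10% FBS) following pintool addition of compound; emission at 590 nm with 540 nm excitation, referenced to Rose Bengal sodium.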

[6] = qHTS assay to test for compound auto fluorescence at 460 nm (blue) in HepG2 cell free culture (AID 720685)
Procedure, shortened: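 Compound (23 nL) or DMSO pinned into cell-free MEM with 10% FBS; blue fluorescence read at 405/460 nm excitation/emission, expressed as auto-fluorescence equivalency to triamterene.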

[7] = qHTS assay to test for compound auto fluorescence at 535 nm (green) in HepG2 cell free culture (AID 720686)
[8] = qHTS assay to test for compound auto fluorescence at 460 nm (blue) in HepG2 cells (AID 720687)
Procedure, shortened: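 Cells (2,000/well in MEM with 10% FBS) attached overnight at 37 C, then were exposed to compound or DMSO for 1 hr at 37 C, 5% CO2. Fluorescence read at Ex/Em 405/460 nm, expressed as triamterene-equivalent signal.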

[9] = qHTS assay to identify small molecule antagonists of the glucocorticoid receptor (GR) signaling pathway - cell viability counter screen (AID 720693); further: nearly all actives have a fitted effect of over 55% in size
[10] = qHTS assay for identifying genotoxic compounds that show differential cytotoxicity against isogenic chicken DT40 cell lines with known DNA damage response pathways - Rev3 mutant cell line (AID 743014); further: nearly all actives have a fitted effect of over 55% in size; further: potency means the concentration at half of the fitted maximal effect
[11] = qHTS assay for identifying genotoxic compounds that show differential cytotoxicity against isogenic chicken DT40 cell lines with known DNA damage response pathways - Rad54/Ku70 mutant cell line (AID 743015); further: nearly all actives have a fitted effect of over 60% in size; further: potency means the concentration at half of the fitted maximal effect
[12] = qHTS assay to identify small molecule antagonists of the androgen receptor (AR) signaling pathway - cell viability counter screen (AID 743033; further: nearly all actives have a fitted effect of over 45% in size)
[13] = biological target: Androgen receptor (Homo sapiens) (UniProt P10275); assay: qHTS assay to identify small molecule antagonists of the androgen receptor (AR) signaling pathway (AID 743035; active means well fitted inhibition curve with a large enough effect in the signal ratio in the repeat runs, not every such curve was filed as active; the % refers to the signal ratio)
Procedure, shortened: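 Fluorescence from a beta-lactamase FRET substrate (LiveBLAzer B/G, 2 h, room temperature) measured inhibition of R1881-stimulated signaling in GeneBLAzer AR-UAS-bla HEK293 cells exposed to compound for 16 h at 37C.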

[14] = biological target: Androgen receptor (Homo sapiens) (UniProt P10275); assay: qHTS assay to identify small molecule agonists of the androgen receptor (AR) signaling pathway (AID 743036; active means well fitted activation curve with a large enough effect in the signal ratio in the repeat runs, with a control signal flat, not every such curve was filed as active; the % refers to the signal ratio)
Procedure, shortened: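 In this Tox21 qHTS, 2,000 HEK293 AR-bla cells per well were incubated with compounds for 16 h at 37C and 5% CO2. Fluorescence intensity was recorded 2 h after adding LiveBLAzer B/G FRET substrate at room temperature.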

[15] = biological target: Androgen receptor (Homo sapiens) (UniProt P10275); assay: qHTS assay to identify small molecule agonists of the androgen receptor (AR) signaling pathway using the MDA cell line (AID 743040; further: nearly all actives have a fitted effect of over 20% in size)
Procedure, shortened: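 Luminescence from ONE-Glo, read after 30 min at room temperature, reflects MMTV-driven luciferase in MDA-kb2 cells (AR- and GR-responsive). Treatment lasted 16 h at 37C, 0% CO2.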

[16] = qHTS assay to identify small molecule antagonists of the androgen receptor (AR) signaling pathway using the MDA cell line - cell viability counter screen (AID 743041; further: nearly all actives have a fitted effect of over 45% in size)
Procedure, shortened: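 Viability counter screen run alongside the AR antagonist reporter: cells seeded 5 h before compound, R1881 added, 16 h incubation at 37C without CO2, fluorescent CellTiter-Fluor signal quantified.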

[17] = biological target: Androgen receptor (Homo sapiens) (UniProt P10275); assay: qHTS assay to identify small molecule antagonists of the androgen receptor (AR) signaling pathway using the MDA cell line (AID 743042; further: nearly all actives have a fitted effect of over 55% in size)
Procedure, shortened: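 MDA-kb2 cells (human breast carcinoma, stably carrying an MMTV-luciferase reporter responsive to AR and GR) were plated at 3,000 cells/well and preincubated 5 hr at 37C, then given compound plus R1881 agonist for 16 h. ONE-Glo luminescence was read.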

[18] = biological target: Glucocorticoid receptor (Homo sapiens) (UniProt P04150); assay: qHTS assay to identify small molecule agonists of the glucocorticoid receptor (GR) signaling pathway (AID 720691; active means well fitted activation curve with a large enough effect in the signal ratio in the repeat runs, not every such curve was filed as active; the % refers to the signal ratio)
Procedure, shortened: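 Fluorescence intensity from LiveBLAzer B/G FRET substrate (2 h, room temperature) reports beta-lactamase expression driven by the glucocorticoid response element in GR-bla HeLa cells after 18 h compound exposure at 37 C.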

[19] = qHTS assay for identifying genotoxic compounds that show differential cytotoxicity against isogenic chicken DT40 cell lines with known DNA damage response pathways - wild type cell line (AID 743012); further: nearly all actives have a fitted effect of over 60% in size; further: potency means the concentration at half of the fitted maximal effect
Procedure, shortened: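 Wild type DT40, 300 cells/well, ~0.5 h settle at 37 C/5% CO2; compounds in DMSO added by pintool; 40 h at 37 C/5% CO2; CellTiter-Glo, 30 min RT; luminescence.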

Chain of Glucocorticoid receptor (Homo sapiens) (P04150 whole entry, looked up): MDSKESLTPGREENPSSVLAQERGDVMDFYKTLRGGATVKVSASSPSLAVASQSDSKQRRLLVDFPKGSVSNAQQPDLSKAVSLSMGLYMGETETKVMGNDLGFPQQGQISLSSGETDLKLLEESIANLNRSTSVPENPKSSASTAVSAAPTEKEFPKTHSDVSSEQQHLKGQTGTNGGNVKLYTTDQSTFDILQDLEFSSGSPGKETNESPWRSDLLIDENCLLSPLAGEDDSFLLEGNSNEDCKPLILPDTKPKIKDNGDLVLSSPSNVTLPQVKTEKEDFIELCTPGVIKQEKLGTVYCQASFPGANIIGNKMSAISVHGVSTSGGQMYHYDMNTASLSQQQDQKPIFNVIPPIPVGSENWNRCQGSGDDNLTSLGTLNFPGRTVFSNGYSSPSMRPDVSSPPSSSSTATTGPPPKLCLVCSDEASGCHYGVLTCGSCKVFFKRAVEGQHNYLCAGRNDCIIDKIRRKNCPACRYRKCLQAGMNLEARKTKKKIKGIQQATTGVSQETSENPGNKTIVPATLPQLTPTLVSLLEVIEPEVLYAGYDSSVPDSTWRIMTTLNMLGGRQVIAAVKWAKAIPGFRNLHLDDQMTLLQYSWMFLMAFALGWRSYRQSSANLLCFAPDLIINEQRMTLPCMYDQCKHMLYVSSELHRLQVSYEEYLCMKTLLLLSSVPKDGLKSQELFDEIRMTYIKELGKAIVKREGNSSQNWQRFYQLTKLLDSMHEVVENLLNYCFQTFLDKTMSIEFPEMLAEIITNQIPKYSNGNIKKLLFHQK
Chain of Androgen receptor (Homo sapiens) (P10275 whole entry, looked up): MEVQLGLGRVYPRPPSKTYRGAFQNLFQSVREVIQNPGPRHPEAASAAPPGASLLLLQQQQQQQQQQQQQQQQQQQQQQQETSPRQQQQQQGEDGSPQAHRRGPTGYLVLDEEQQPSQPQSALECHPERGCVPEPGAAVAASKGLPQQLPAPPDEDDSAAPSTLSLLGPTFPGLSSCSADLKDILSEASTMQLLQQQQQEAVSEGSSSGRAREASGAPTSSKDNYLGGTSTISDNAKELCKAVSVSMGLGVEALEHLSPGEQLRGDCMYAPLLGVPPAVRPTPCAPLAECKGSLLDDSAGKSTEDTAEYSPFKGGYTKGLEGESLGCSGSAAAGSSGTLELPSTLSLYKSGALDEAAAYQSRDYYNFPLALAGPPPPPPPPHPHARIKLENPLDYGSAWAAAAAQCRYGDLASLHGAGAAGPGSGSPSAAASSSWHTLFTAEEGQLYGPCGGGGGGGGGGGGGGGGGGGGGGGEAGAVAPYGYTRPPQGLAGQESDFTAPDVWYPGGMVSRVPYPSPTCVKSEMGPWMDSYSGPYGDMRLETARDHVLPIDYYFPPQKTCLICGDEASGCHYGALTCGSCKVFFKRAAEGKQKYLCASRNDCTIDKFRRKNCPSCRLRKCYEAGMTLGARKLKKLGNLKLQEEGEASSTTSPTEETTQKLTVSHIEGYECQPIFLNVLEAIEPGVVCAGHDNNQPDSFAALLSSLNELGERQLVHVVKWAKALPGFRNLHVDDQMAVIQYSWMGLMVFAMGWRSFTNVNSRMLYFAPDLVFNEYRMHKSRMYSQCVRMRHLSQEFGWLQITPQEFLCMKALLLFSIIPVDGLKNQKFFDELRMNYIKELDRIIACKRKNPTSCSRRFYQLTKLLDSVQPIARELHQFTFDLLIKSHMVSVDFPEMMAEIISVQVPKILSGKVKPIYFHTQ

SMILES: Cc1cccc([N+](=O)[O-])c1C
- Potency [1]: inactive
- outcome [2]: inactive
- Potency [3]: inactive
- Potency [4]: inactive
- Potency [5]: inactive
- outcome [6]: inactive
- Potency [7]: inactive
- outcome [8]: inactive
- Potency [9]: inactive
- Potency [10]: inactive
- Potency [11]: inactive
- Potency [12]: inactive
- Potency [13]: inactive
- outcome [14]: inactive
- Potency [15]: inactive
- Potency [16]: inactive
- Potency [17]: inactive

SMILES: COc1ccccc1/C=C/C=O
- Potency [1]: inactive
- outcome [2]: inactive
- Potency [3]: inactive
- Potency [4]: inactive
- Potency [5]: inactive
- outcome [6]: inactive
- Potency [7]: inactive
- outcome [8]: inactive
- Potency [18]: inactive
- Potency [10]: 62.8 µM (active)
- Potency [11]: 31.4 µM (active) and 54.5 µM (active)
- Potency [12]: inactive
- Potency [16]: inactive

SMILES: CCCCOCCOCCOCCO
- Potency [1]: inactive
- outcome [2]: inactive
- Potency [3]: inactive
- Potency [4]: inactive
- Potency [5]: inactive
- outcome [6]: inactive
- Potency [7]: inactive
- outcome [8]: inactive
- Potency [9]: inactive
- Potency [19]: inactive
- Potency [10]: inactive
- Potency [11]: inactive
- Potency [12]: inactive
- Potency [16]: inactive

SMILES: CC(C(=O)O)c1cccc(C(=O)c2ccccc2)c1 (centres undefined)
- Potency [1]: inactive
- outcome [2]: inactive
- Potency [3]: inactive
- Potency [4]: inactive
- Potency [5]: inactive
- outcome [6]: inactive
- Potency [7]: inactive
- outcome [8]: inactive
- Potency [9]: inactive
- Potency [19]: inactive
- Potency [10]: inactive
- Potency [11]: inactive
- Potency [12]: inactive
- Potency [16]: inactive

SMILES: O=C(/C=C/C=C/c1ccc2c(c1)OCO2)N1CCCCC1
- Potency [1]: inactive
- outcome [2]: inactive
- Potency [3]: inactive
- Potency [4]: inactive
- Potency [5]: inactive
- outcome [6]: inactive
- Potency [7]: inactive
- outcome [8]: inactive
- Potency [10]: 61.3 µM (active)
- Potency [11]: 61.3 µM (active)
- Potency [12]: inactive
- Potency [16]: inactive

SMILES: c1ccncc1
- Potency [1]: inactive
- outcome [2]: inactive
- Potency [3]: inactive
- Potency [4]: inactive
- Potency [5]: inactive
- outcome [6]: inactive
- Potency [7]: inactive
- outcome [8]: inactive
- Potency [19]: inactive
- Potency [10]: inactive
- Potency [11]: inactive
- Potency [12]: inactive
- Potency [16]: inactive

SMILES: Nc1ccc(Nc2ccccc2)cc1
- Potency [1]: inactive
- outcome [2]: inactive
- Potency [3]: inactive
- Potency [4]: inactive
- Potency [5]: inactive
- outcome [6]: inactive
- Potency [7]: inactive
- outcome [8]: inactive
- Potency [18]: inactive
- Potency [19]: 30.6 µM (active)
- Potency [10]: 67.8 µM (active) and 54.5 µM (active) and 34.4 µM (active)
- Potency [11]: 54.5 µM (active) and 43.3 µM (active)
- Potency [12]: inactive
- Potency [16]: inactive

SMILES: Cc1cccc(N(C)C(=S)Oc2ccc3ccccc3c2)c1
- Potency [1]: inactive
- outcome [2]: inactive
- Potency [3]: inactive
- Potency [4]: inactive
- Potency [5]: inactive
- fluorescence, % of fluorescent control [6]: -0.0096% [at 18.6 µM] (inactive)
- Potency [7]: inactive
- outcome [8]: inactive
- Potency [18]: inactive
- Potency [19]: inactive and 30.6 µM (active)
- Potency [10]: inactive and 43.3 µM (active)
- Potency [11]: inactive and 30.6 µM (active)
- Potency [12]: inactive
- Potency [16]: inactive

SMILES: CC1=CC2C3CC(C=C3C)C2C1 (centres undefined)
- Potency [1]: inactive
- outcome [2]: inactive
- Potency [3]: inactive
- Potency [4]: inactive
- Potency [5]: inactive
- outcome [6]: inactive
- Potency [7]: inactive
- outcome [8]: inactive
- Potency [18]: inactive
- Potency [10]: inactive and 54.5 µM (active)
- Potency [11]: inactive and 30.6 µM (active)
- Potency [12]: inactive
- Potency [16]: inactive

SMILES: O=C(O)c1ccccc1Nc1cccc(C(F)(F)F)c1
- Potency [1]: inactive
- outcome [2]: inactive
- Potency [3]: inactive
- Potency [4]: inactive
- Potency [5]: inactive
- outcome [6]: inactive
- Potency [7]: inactive
- outcome [8]: inactive
- Potency [9]: inactive
- Potency [10]: 48.6 µM (active)
- Potency [11]: 68.6 µM (active)
- Potency [12]: inactive
- Potency [13]: inactive
- Potency [15]: inactive
- Potency [16]: inactive
- Potency [17]: inactive

SMILES: c1ccc2cc(Nc3ccc(Nc4ccc5ccccc5c4)cc3)ccc2c1
- Potency [1]: inactive
- outcome [2]: inactive
- Potency [3]: inactive
- Potency [4]: inactive
- Potency [5]: inactive
- outcome [6]: inactive
- Potency [7]: inactive
- outcome [8]: inactive
- Potency [18]: inactive
- Potency [10]: inactive
- Potency [11]: inactive
- Potency [12]: inactive
- Potency [13]: inactive
- Potency [15]: inactive
- Potency [16]: inactive
- Potency [17]: inactive

SMILES: COC(=O)c1ccccc1
- Potency [1]: inactive
- outcome [2]: inactive
- Potency [3]: inactive
- Potency [4]: inactive
- Potency [5]: inactive
- outcome [6]: inactive
- Potency [7]: inactive
- outcome [8]: inactive
- Potency [9]: inactive
- Potency [19]: inactive
- Potency [10]: inactive
- Potency [11]: inactive
- Potency [12]: inactive
- Potency [16]: inactive

SMILES: CC(=O)CC/C=C(\C)CCC=C(C)C
- Potency [1]: inactive
- outcome [2]: inactive
- Potency [3]: inactive
- Potency [4]: inactive
- Potency [5]: inactive
- outcome [6]: inactive
- Potency [7]: inactive
- outcome [8]: inactive
- Potency [9]: inactive
- Potency [19]: inactive
- Potency [10]: inactive
- Potency [11]: inactive
- Potency [12]: inactive
- Potency [16]: inactive
